From the supplement of paper PMC11732987, “Enantioselective OTUD7B fragment discovery through chemoproteomics screening and high-throughput optimisation” (Communications Chemistry, 2025)

Legend:
Experiment in all cases: log2 ratio of Biotin-Ahx-Ub-VS probe labelling (fragment/DMSO); higher = less target engagement (more negative = stronger competition), active = hit call of the paper (q ≤ 0.05, log2 ratio ≤ -1)
Conditions in all cases: compound concentration: 200 uM; treatment time: 3 h
USP34 = USP34 (UniProt Q70CQ2)
Sequence of USP34 (Q70CQ2 whole entry, the tested form may be a part): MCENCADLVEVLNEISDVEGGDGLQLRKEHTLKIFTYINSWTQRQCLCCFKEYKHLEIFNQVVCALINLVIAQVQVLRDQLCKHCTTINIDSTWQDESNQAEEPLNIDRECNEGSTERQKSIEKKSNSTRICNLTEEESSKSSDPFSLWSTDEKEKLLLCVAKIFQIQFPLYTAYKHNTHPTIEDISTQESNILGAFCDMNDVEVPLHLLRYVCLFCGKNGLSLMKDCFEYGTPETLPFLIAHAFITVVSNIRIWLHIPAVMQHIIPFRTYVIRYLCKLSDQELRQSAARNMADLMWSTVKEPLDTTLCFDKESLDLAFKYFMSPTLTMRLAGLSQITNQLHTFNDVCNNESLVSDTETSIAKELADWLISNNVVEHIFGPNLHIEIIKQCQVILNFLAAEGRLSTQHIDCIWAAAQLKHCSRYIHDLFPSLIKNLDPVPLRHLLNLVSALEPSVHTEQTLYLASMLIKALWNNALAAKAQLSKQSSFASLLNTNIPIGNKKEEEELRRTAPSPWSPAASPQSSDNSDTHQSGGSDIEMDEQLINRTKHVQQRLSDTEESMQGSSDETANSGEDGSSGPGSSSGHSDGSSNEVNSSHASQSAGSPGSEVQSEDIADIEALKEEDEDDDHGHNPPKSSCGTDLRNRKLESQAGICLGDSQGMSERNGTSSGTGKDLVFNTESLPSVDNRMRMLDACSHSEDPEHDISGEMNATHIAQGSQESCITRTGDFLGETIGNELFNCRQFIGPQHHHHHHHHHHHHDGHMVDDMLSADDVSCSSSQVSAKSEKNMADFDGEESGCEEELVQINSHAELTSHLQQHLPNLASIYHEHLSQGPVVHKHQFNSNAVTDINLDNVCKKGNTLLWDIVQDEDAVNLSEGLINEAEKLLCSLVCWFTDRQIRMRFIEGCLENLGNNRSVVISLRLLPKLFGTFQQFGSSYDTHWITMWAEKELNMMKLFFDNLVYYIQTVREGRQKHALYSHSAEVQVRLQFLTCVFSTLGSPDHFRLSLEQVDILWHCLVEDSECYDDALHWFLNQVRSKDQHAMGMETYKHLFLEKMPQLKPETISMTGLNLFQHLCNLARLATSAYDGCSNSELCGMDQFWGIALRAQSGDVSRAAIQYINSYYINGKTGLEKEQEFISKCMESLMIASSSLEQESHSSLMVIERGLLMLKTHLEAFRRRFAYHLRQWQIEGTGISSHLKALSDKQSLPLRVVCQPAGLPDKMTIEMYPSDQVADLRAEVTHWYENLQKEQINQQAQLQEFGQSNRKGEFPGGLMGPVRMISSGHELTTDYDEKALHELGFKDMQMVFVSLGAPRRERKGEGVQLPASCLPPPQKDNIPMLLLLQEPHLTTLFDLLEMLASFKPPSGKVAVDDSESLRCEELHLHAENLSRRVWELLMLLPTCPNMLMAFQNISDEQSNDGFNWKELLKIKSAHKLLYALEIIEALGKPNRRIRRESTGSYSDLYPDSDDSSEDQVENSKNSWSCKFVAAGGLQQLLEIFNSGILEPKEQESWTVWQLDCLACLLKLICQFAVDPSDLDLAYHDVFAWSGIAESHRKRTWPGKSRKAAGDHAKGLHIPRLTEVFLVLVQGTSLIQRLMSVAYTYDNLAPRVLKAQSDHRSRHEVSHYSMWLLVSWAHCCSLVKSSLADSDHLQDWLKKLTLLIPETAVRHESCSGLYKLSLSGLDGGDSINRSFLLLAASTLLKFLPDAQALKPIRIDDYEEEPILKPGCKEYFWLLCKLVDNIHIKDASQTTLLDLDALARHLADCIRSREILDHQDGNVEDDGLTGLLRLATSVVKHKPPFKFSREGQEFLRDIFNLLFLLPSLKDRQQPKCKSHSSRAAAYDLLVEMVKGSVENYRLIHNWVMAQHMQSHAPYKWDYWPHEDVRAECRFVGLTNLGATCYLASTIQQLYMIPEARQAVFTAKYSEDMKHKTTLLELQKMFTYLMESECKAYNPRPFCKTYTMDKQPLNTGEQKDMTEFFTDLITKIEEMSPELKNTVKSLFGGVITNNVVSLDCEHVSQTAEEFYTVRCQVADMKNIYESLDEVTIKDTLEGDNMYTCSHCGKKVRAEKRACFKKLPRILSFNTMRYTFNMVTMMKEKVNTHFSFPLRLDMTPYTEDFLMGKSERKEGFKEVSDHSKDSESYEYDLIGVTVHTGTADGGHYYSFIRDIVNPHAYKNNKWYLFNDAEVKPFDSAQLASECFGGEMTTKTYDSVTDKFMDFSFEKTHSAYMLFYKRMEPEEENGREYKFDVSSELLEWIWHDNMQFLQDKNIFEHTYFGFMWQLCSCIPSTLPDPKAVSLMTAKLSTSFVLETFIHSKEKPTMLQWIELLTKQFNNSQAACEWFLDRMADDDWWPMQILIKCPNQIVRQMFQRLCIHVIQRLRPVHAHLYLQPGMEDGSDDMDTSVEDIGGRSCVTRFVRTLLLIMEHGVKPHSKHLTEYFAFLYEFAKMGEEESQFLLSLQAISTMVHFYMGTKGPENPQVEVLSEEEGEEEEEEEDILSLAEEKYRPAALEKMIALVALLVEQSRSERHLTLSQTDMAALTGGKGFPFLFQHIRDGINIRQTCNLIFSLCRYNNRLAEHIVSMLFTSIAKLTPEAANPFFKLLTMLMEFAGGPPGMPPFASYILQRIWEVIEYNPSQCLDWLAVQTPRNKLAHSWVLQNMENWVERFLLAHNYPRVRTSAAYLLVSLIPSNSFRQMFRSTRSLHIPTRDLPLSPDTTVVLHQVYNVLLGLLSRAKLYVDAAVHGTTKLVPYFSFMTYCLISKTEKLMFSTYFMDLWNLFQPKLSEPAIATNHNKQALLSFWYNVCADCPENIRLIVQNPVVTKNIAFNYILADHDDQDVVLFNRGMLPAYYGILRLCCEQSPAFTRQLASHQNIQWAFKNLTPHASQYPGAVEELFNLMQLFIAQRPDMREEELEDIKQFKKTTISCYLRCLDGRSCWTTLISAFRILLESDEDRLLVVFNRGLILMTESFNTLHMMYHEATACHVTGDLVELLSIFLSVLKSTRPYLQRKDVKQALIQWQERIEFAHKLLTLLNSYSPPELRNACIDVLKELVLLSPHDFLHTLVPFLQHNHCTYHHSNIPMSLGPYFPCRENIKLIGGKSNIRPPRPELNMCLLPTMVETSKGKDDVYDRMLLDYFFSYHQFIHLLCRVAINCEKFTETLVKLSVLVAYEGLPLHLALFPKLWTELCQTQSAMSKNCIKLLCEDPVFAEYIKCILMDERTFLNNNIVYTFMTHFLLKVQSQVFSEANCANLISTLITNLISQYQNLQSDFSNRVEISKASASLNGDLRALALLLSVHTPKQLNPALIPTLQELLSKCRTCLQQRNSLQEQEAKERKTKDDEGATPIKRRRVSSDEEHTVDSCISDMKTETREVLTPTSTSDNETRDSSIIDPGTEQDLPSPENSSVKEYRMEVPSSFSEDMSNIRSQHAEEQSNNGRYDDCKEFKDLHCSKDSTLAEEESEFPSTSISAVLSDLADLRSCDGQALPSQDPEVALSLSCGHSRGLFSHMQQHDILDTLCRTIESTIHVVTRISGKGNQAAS
Method in brief: (§1)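 Global-median-normalised Spectronaut label-free quantities were compared by unpaired t-test, and values are average log2 ratios of fragment over vehicle. Only proteins with ≥2 unique peptides were used. HEK293T lysate (495 µg per sample) was treated in triplicate with fragment at 200 µM or vehicle for 3 h and then with Biotin-Ahx-Ub-VS at 0.5 µM final for 1 h. Labelled DUBs were then NeutrAvidin-enriched, digested with LysC and trypsin, and run by diaPASEF LC-MS/MS.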

USP36 = target: T1, USP36 (UniProt Q9P275)
T1 sequence (whole entry): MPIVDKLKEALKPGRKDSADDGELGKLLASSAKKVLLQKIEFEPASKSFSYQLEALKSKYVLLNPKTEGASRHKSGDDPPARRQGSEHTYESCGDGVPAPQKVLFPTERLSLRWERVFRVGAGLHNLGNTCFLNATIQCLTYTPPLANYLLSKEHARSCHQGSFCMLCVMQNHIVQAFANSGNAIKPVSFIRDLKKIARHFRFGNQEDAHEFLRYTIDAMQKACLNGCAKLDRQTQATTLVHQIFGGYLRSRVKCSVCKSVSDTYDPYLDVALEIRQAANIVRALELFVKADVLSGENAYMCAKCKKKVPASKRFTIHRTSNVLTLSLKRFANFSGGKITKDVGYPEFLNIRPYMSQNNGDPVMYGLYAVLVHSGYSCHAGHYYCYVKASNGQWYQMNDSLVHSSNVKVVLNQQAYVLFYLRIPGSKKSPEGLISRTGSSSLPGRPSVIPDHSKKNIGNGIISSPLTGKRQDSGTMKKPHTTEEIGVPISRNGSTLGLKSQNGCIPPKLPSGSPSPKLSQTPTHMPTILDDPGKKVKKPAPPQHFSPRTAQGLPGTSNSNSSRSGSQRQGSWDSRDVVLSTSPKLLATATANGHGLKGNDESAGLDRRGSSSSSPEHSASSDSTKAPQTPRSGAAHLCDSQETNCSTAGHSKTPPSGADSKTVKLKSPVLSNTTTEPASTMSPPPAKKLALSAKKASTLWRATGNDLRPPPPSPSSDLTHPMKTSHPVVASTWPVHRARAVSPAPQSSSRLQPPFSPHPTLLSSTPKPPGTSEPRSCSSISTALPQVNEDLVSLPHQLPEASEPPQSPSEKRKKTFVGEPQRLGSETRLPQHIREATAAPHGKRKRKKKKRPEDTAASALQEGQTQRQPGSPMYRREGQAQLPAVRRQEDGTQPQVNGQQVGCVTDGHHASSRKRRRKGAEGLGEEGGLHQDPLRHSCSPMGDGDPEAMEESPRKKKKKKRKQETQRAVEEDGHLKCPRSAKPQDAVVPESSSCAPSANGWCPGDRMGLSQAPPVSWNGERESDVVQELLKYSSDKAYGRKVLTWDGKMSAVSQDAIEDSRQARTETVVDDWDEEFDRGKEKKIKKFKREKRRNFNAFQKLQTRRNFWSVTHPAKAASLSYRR
Method in brief: as §1

USP38 = target: T2, USP38 (UniProt Q8NB14)
T2 sequence (whole entry): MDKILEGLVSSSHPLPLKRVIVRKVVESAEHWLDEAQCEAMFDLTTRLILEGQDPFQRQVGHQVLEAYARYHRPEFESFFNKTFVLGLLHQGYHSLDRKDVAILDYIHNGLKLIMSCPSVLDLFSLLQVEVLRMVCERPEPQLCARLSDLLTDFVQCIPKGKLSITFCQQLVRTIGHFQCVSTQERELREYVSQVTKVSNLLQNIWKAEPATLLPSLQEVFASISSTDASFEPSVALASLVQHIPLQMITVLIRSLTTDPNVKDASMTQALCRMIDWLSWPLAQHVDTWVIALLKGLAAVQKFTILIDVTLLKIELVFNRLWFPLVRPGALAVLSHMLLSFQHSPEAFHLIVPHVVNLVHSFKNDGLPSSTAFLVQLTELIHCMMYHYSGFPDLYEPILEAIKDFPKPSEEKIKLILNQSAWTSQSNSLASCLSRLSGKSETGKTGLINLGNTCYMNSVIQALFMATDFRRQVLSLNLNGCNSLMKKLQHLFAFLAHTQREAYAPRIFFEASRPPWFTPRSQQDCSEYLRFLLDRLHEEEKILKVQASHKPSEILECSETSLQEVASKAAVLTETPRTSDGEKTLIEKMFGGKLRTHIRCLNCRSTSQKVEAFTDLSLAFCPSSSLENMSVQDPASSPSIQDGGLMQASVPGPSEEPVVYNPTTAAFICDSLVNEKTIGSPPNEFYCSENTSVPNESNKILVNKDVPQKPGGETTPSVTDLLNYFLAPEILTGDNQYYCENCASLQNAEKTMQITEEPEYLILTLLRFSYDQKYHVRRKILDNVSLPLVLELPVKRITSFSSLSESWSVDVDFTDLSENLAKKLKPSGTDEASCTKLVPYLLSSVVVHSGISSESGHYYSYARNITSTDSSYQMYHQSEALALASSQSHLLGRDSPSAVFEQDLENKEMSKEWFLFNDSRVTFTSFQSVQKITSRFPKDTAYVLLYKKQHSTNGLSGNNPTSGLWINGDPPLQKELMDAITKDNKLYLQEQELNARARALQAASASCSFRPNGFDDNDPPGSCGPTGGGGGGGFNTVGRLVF
Method in brief: as §1

USP39 = target: T3, USP39 (UniProt Q53GS9)
T3 sequence (whole entry): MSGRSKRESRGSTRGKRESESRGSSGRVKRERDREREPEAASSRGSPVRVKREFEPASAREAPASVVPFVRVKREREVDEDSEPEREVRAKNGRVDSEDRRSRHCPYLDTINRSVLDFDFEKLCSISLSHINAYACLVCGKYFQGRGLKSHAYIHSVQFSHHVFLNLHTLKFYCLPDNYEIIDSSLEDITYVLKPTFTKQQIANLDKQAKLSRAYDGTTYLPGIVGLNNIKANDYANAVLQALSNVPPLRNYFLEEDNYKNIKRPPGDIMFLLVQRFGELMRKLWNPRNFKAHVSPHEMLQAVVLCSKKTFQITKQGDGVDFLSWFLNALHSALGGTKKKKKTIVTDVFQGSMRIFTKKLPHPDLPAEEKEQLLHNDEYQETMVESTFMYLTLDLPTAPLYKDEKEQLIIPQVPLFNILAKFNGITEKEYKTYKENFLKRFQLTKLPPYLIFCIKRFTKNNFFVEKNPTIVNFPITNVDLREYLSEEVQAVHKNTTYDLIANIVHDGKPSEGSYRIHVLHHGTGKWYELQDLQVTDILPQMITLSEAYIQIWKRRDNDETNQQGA
Method in brief: as §1

USP4 = target: T4, USP4 (UniProt Q13107)
T4 sequence (whole entry): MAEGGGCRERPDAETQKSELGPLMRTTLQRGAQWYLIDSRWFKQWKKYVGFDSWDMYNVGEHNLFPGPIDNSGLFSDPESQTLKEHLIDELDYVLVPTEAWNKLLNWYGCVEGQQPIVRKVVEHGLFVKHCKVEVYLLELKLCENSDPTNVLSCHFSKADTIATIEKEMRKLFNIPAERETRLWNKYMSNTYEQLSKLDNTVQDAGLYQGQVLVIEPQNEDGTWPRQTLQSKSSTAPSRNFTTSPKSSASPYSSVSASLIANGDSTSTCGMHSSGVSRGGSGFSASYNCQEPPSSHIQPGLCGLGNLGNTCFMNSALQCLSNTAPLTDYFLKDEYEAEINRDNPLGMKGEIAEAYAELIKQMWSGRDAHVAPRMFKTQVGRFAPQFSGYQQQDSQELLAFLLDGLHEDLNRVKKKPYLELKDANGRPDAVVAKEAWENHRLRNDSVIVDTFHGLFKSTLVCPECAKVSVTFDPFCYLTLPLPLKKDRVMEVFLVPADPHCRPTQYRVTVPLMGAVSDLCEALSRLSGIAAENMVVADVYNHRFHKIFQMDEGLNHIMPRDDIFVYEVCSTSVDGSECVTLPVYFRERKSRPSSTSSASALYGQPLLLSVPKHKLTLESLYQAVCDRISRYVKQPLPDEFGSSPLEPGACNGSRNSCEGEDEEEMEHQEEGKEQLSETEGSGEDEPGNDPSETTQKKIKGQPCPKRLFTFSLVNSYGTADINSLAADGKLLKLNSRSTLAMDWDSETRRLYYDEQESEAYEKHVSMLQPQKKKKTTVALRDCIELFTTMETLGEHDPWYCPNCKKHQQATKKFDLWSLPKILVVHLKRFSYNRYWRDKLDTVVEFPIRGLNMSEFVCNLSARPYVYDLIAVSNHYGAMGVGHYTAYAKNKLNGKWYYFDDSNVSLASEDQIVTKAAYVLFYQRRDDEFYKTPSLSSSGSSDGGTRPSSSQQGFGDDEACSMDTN
Method in brief: as §1

Measured: log2 ratio of Biotin-Ahx-Ub-VS probe labelling

Cc1cccc(N2CCC(NC(=O)CCl)C2=O)c1 (stereo not given)
inactive: USP34 0.0479 | USP36 -0.0247 | USP38 -0.169 | USP39 -0.32 | USP4 -0.134
